Our source for the enrichment ratio values is a collection of fitness landscapes (doi:10.1126/science.1257360).

B1: PhoQ; a variant is named by its letters at X, in order, P23837 (parent)
chain: MKKLLRLFFPLSLRVRFLLATAAVVLVLSLAYGMVALIGYSVSFDKTTFRLLRGESNLFYTLAKWENNKLHVELPENIDKQSPTMTLIYDENGQLLWAQRDVPWLMKMIQPDWLKSNGFHEIEADVNDTSLLLSGDHSIQQQLQEVREDDDDAEMTHSVAVNVYPATSRMPKLTIVVVDTIPVELKSSYMVWSWFIYVLSANLLLVIPLLWVAAWWSLRPIEALAKEVRELEEHNRELLNPATTRELTSLVRNLNRLLKSERERYDKYRTTLTDLTHSLKTPLXXLQXXLRSLRSEKMSVSDAEPVMLEQISRISQQIGYYLHRASMRGGTLLSRELHPVAPLLDNLTSALNKVYQRKGVNISLDISPEISFVGEQNDFVEVMGNVLDNACKYCLEFVEISARQTDEHLYIVVEDDGPGIPLSKREVIFDRGQRVDTLRPGQGVGLAVAREITEQYEGKIVAGESMLGGARMEVIFGRQHSAPKDE

The full ranking holds about 140,000 sequences; the median of “enrichment ratio after two sorts for PhoP signalling” is about 0, and the highest 2% start at about 11. The sample as a whole holds a higher share of the highest values than the screen did.

The variants in the assay derive from B1. As to the kind of experiment: enrichment ratio after two sorts for PhoP signalling (ratio (wild type AVST 3.29)); higher = more functional. The conditions noted are these: with PhoP (E. coli).
In the case of KQVW, the enrichment ratio was no more than 0.25.
In the case of ECVR it was no more than 0.25; in that of KPPV, no more than 0.25; in that of MCGN, 16.3.
In the case of MMGN, the enrichment ratio was no more than 0.25.
In the case of MAGN it was 13.5; in that of MEGN, 10.8; in that of KAGN, no more than 0.25.
In the case of NAGN it was no more than 0.25; in that of WWPI, no more than 0.25.
Consider DCFD, for which the enrichment ratio was no more than 0.25.
MIWI: the enrichment ratio stood at 3.74.
For MIYF, the enrichment ratio amounted to 24.3.
Take MITA: the enrichment ratio was no more than 0.25.
In the case of MTYF, the enrichment ratio turned out to be 7.02.
As to MDYF, the enrichment ratio is no more than 0.25.
Turning to MIYI, the enrichment ratio was determined as 24.3.
The value for MILQ was 14; that for MIAD was no more than 0.25.
For MIAA, the enrichment ratio is 11.7.
In the case of MKAA it was no more than 0.25; in that of MELQ, 3.81; in that of MIFA, no more than 0.25.
KCES: the enrichment ratio is no more than 0.25.
Take FVYA: the enrichment ratio is no more than 0.25.
In the case of FGWI, the enrichment ratio is no more than 0.25.
With LDYV, the enrichment ratio was no more than 0.25.
In the case of DLSC, the enrichment ratio is no more than 0.25.
In the case of IAQI, the enrichment ratio is no more than 0.25.
For MISK, the enrichment ratio was no more than 0.25.
Take MILY: the enrichment ratio stood at 0.599.
As to MIMF, the enrichment ratio amounted to 0.51.
For the variant MIYH, the enrichment ratio was 7.94.
Take MISC: the enrichment ratio was found to be 23.
Regarding MIHF, the enrichment ratio turned out to be 3.77.
In the case of MIGH it was 18.2; in that of MITI, 14.6.
For the variant MIFC, the enrichment ratio was no more than 0.25.
The value for MILA was 1.31; that for MITH was no more than 0.25; that for MIGF was 11.9.
Turning to NIWL, the enrichment ratio is no more than 0.25.
As for WCMF, the enrichment ratio is no more than 0.25.
On to KFLW, for which the enrichment ratio is no more than 0.25.
With SFFA, the enrichment ratio was no more than 0.25.
As to IEDQ, the enrichment ratio is no more than 0.25.
As to TAFY, the enrichment ratio was determined as 2.48.
For RVSG, the enrichment ratio is no more than 0.25.
In the case of LAEY it was no more than 0.25; in that of GIVQ, 2.03; in that of MIWV, no more than 0.25.
Regarding MIAT, the enrichment ratio came to 12.1.
On to MFAQ, for which the enrichment ratio is no more than 0.25.
In the case of MIMV it was no more than 0.25; in that of MIFT, no more than 0.25.
In the case of MILT, the enrichment ratio was no more than 0.25.
The value for MIAQ was 14.7; that for MSAQ was 9.85.
MITV: the enrichment ratio amounted to 17.2.
As for HFIN, the enrichment ratio was no more than 0.25.
As for LDFC, the enrichment ratio was no more than 0.25.
As for MDHH, the enrichment ratio is no more than 0.25.
As to PDDC, the enrichment ratio is no more than 0.25.
In the case of IFMI, the enrichment ratio was no more than 0.25.
As for WEFI, the enrichment ratio is no more than 0.25.
Consider THNC, for which the enrichment ratio was found to be 11.9.
The value for SNNC was 18.6; that for RGNC was no more than 0.25; that for STNC was no more than 0.25.
NGNC: the enrichment ratio is no more than 0.25.
Consider TGNC, for which the enrichment ratio came to 61.8.
For the variant TCNC, the enrichment ratio amounted to 14.3.
The value for SLNC was no more than 0.25.
In the case of NHNC it was no more than 0.25.
Regarding KCNC, the enrichment ratio is no more than 0.25.
In the case of KSNC, the enrichment ratio was no more than 0.25.
With SHNC, the enrichment ratio was 0.752.
Consider SIFT, for which the enrichment ratio is no more than 0.25.
For the variant PGDY, the enrichment ratio was no more than 0.25.
With QRCP, the enrichment ratio is no more than 0.25.
Regarding NMAF, the enrichment ratio was no more than 0.25.
On to QMGQ, for which the enrichment ratio is no more than 0.25.
Turning to QVAS, the enrichment ratio was no more than 0.25.
For the variant SKNA, the enrichment ratio is no more than 0.25.
In the case of DLFK it was no more than 0.25.
Turning to DATT, the enrichment ratio was no more than 0.25.
The value for SHNF was 9.74; that for KANC was no more than 0.25; that for NHNQ was no more than 0.25.
In the case of YCNQ it was no more than 0.25; in that of KDNC, no more than 0.25; in that of TDNC, 13.4.
With SHNQ, the enrichment ratio was 0.892.
Turning to IANC, the enrichment ratio is no more than 0.25.
For the variant TANC, the enrichment ratio was found to be 12.1.
As for THNQ, the enrichment ratio was determined as 30.9.
As for FDNC, the enrichment ratio was no more than 0.25.
Regarding TFNC, the enrichment ratio amounted to 2.85.
For the variant TFNQ, the enrichment ratio was determined as 13.4.
In the case of TNPA, the enrichment ratio is no more than 0.25.
In the case of VGFR, the enrichment ratio was no more than 0.25.
As to YITS, the enrichment ratio worked out at 0.602.
ECNN: the enrichment ratio is no more than 0.25.
Take KVKT: the enrichment ratio is no more than 0.25.
As for GNYR, the enrichment ratio was no more than 0.25.
With DIML, the enrichment ratio is no more than 0.25.
In the case of AHSL, the enrichment ratio is 0.581.
On to QESL, for which the enrichment ratio was 0.967.
TESL: the enrichment ratio came to 12.5.
With MESL, the enrichment ratio stood at 13.9.
As for NESL, the enrichment ratio is no more than 0.25.
Regarding AESL, the enrichment ratio is 11.7.
Take AQSL: the enrichment ratio stood at 7.47.
The value for MDSL was no more than 0.25.
For the variant MMSL, the enrichment ratio was 6.66.
RWWS: the enrichment ratio is no more than 0.25.
RAAP: the enrichment ratio was no more than 0.25.
As for FFQI, the enrichment ratio is no more than 0.25.
Regarding NMFS, the enrichment ratio is no more than 0.25.
Turning to AIQP, the enrichment ratio is no more than 0.25.
For ERDH, the enrichment ratio is no more than 0.25.
Consider TVNI, for which the enrichment ratio stood at 12.6.
With PVNI, the enrichment ratio was no more than 0.25.
With TVNS, the enrichment ratio came out at 18.9.
In the case of TVNW it was no more than 0.25; in that of TVNY, no more than 0.25.
On to FVNS, for which the enrichment ratio was no more than 0.25.
As to WILF, the enrichment ratio is no more than 0.25.
As to MDWW, the enrichment ratio is no more than 0.25.
In the case of ACPI it was 9.4.
For the variant RIAV, the enrichment ratio was no more than 0.25.
Consider HQNT, for which the enrichment ratio is no more than 0.25.
In the case of IGGC it was no more than 0.25.
For SHMG, the enrichment ratio was 17.8.
In the case of SHCG it was 16.6.
The value for SHMW was 0.684.
As to SHVG, the enrichment ratio was no more than 0.25.
As to THMG, the enrichment ratio stood at 2.89.
Consider THCG, for which the enrichment ratio was determined as 5.77.
Turning to REDG, the enrichment ratio is no more than 0.25.
For WCII, the enrichment ratio was no more than 0.25.
The value for ENIH was no more than 0.25; that for MRCK was no more than 0.25; that for MGLF was 2.83.
The value for RFHY was no more than 0.25; that for MMCI was no more than 0.25; that for SCAE was 8.81.
For the variant QTYM, the enrichment ratio turned out to be 0.346.
MKYM: the enrichment ratio was 6.46.
For TGYM, the enrichment ratio turned out to be 26.5.
Turning to QQYN, the enrichment ratio was no more than 0.25.
For QQYM, the enrichment ratio came out at 47.2.
In the case of NGYM it was no more than 0.25; in that of RGYM, no more than 0.25; in that of FFYM, no more than 0.25.
Turning to QGYM, the enrichment ratio came out at 23.9.
Take TKYN: the enrichment ratio was no more than 0.25.
